Molecules are shown by their SMILES. Values joined by “and” are separate entries in the source; they are usually repeats but may differ in a detail not shown here. Equal values may be shown once. Out of some 330,000 compounds screened, about 900 (0.27%) were called active.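 Rule for the calls: active = inhibition above the campaign's mean inhibition across all tested compounds plus 3 SD (cut at about 9.9% in these data); inactive = the rest.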 Many of the other results were omitted from the sample, so actives are more common in it than they were. The source holds several records for some structures; these can differ, active in one and inactive in another.

As usually defined, the inhibition is the relative decrease from the control value, in per cent.

The nature of the assay: bacterial viability reduction in E. coli – absorbance, OD600, counter-screen for AddAB inhibitor project, primary screen (AID 449728).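 Note: uninfected addAB+ strain grown without phage in ampicillin broth; 0% = DMSO wells and 100% = ciprofloxacin 0.95 µg/ml wells.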 The conditions noted are these: E. coli V3065 growth, 18 h, at 11.9 µM, stronger effect = higher value. (In general: Counterscreens check selectivity or assay interference.)
As for `CCOCCCn1c(NN)nc2ccccc2c1=O`, the inhibition is 2.87% (inactive). As to `CC(C)CC(=O)NC(=S)NNC(=O)c1cccc([N+](=O)[O-])c1`, the inhibition is -7.21% (inactive). As to `COc1ccc(C(=O)COC(=O)c2ccc3ccccc3n2)cc1`, the inhibition was 0.25% (inactive). For the molecule `COc1ccc2c(C(=O)c3ccc(C)cc3)n(CCC(N)=O)[n+]([O-])c2c1`, the inhibition was -1.03% (inactive).

As for `CC(C)C(C(=O)NCc1ccco1)N(CC1CCCO1)C(=O)CNS(=O)(=O)c1ccc(F)cc1` (stereo not drawn), the inhibition is 0.85% (inactive).

As for `CC1CCN(C(=O)Cn2cc(C(=O)c3ccco3)c3ccccc32)CC1`, the inhibition was -0.18% (inactive).

As to `OCc1ccc(-c2ccccc2)c(-c2ccccc2)c1`, the inhibition was -4.27% (inactive). Consider `CCOc1cccc(/C=N/NC(=S)NCCN2CCOCC2)c1O`, for which the inhibition was 0.34% (inactive). As to `Cc1ccc(SCc2c(C(=O)N/N=C/c3cccnc3)nnn2-c2nonc2N)cc1`, the inhibition was 1.61% (inactive). `CCn1cc(C(=O)NCCC(=O)NCCO)c(=O)c2cc3c(cc21)OCO3`: the inhibition is 1.2% (inactive). For `Cn1ccc(=Nc2ccc(NC(=O)c3ccc(N=c4ccn(C)c5ccc([N+](=O)[O-])cc45)cc3)cc2)cc1`, the inhibition is 103% (active). Regarding `O=C(Oc1ccc([N+](=O)[O-])cc1)c1ccc2ccccc2n1`, the inhibition was 0.89% (inactive). As to `O=c1c(-c2ccc(Cl)cc2)[n+]([O-])c2ccccc2n1OCc1nc2ccccc2[nH]1`, the inhibition is 0.49% (inactive). Then `CCn1c(/C=C/c2ccc([N+](=O)[O-])o2)nc2ccccc2c1=O`, with 21.6% (active); and `COc1ccccc1NC(=S)N1CCN(c2ccc(F)cc2)CC1`, with -1.81% (inactive); and `COc1ccc(CSc2nnnn2-c2ccc(O)cc2)cc1F`, with -0.34% (inactive). As to `Cc1cc(C)cc(C(=O)NC2C(=O)N3C(C(=O)O)=C(CSc4nnc(C)s4)CSC23)c1` (stereo not drawn), the inhibition was -0.85% (inactive). Regarding `O=C(/C=C/c1ccc([N+](=O)[O-])o1)NNC(=O)c1ccc(F)cc1`, the inhibition is 97.9% (active). Take `CC12C(=O)N(n3cnnc3)C(=O)C1C1C=CC2C1` (stereo not drawn): the inhibition is 1.48% (inactive).

In the case of `Cc1nc2ccccc2nc(=O)c1NNc1ccc([N+](=O)[O-])cc1`, the inhibition was -0.37% (inactive).

For `COC(=O)CSc1nc2c(c(C3CC=CCC3)c1C#N)CCC2` (stereo not drawn), the inhibition was 0.17% (inactive). For the molecule `Oc1c(Cl)cc(Cl)c(Cl)c1Cc1c(O)c(Cl)cc(Cl)c1Cl`, the inhibition is 12.2% (active). Regarding `O=C(OCC1O[C@@H](OC(=O)c2cc(O)c(O)c(O)c2)[C@@H](OC(=O)c2cc(O)c(O)c(O)c2)[C@@H](OC(=O)c2cc(O)c(O)c(O)c2)[C@@H]1OC(=O)c1cc(O)c(O)c(O)c1)c1cc(O)c(O)c(O)c1` (stereo partly drawn), the inhibition was 23.6% (active). On to `O=C(NNC(=O)C1CCCC1)c1ccc(F)cc1`, for which the inhibition is -1.97% (inactive). With `O=C1c2ccccc2C2=Nc3ccccc3SC(c3ccccc3F)C12` (stereo not drawn), the inhibition was 19.9% (active). For the molecule `CC(=O)OCCOCn1cnn2c(=O)c(Br)c(C)nc12`, the inhibition is -2.04% (inactive). With `CC(C)(C)NC(=O)COC(=O)c1cc(Br)ccc1Cl`, the inhibition is -0.09% (inactive). For `CNC(=O)CN1C(=O)NC(c2ccccc2)(c2ccccc2)C1=O`, the inhibition was 1.95% (inactive).

For `O=C(Nc1ccc(Br)cn1)c1ccc([N+](=O)[O-])o1`, the inhibition was 32.3% (active). Consider `O=c1ccc2c(-c3ccccc3S(=O)(=O)O)c3ccc(O)c(O)c3oc-2c1O`, for which the inhibition is 20.2% (active). For `Brc1ccc(/C=N/N2CCN(C3c4ccccc4-c4ccccc43)CC2)s1`, the inhibition is 0.91% (inactive). As for `C=CCn1c(SCC(N)=O)nnc1-c1cc2c(s1)CCC(CC)C2` (stereo not drawn), the inhibition is 1.3% (inactive). Take `CCc1c(C)nc2ncnn2c1N1CCC(C(=O)NCc2ccc3c(c2)OCO3)CC1`: the inhibition was -1.08% (inactive). On to `Cc1ccc(OC(=O)c2ccccc2C(=O)OCC(F)(F)C(F)F)cc1`, for which the inhibition is 0.25% (inactive). As for `C/C(N)=C(/C#N)C(=O)COC(=O)C1CCN(C(=O)c2ccc(Cl)cc2)CC1`, the inhibition was -2.66% (inactive). Take `CCCCN(CC)CCNC(=O)c1[nH]c(C)c(C(C)=O)c1C`: the inhibition is -0.92% (inactive). Regarding `O=C(NCCc1c[nH]c2ccccc12)c1cc2ccccc2oc1=O`, the inhibition was 0.17% (inactive).

On to `Cc1cn(C2C=CC(CO)O2)c(=O)[nH]c1=O` (stereo not drawn), for which the inhibition is 8.77% (inactive). Turning to `C[N+]1(CCNC(=O)/C=N/O)CCCCC1`, the inhibition was -1.11% (inactive). Then `Nc1nonc1-n1nnc(C(=O)N/N=C/c2ccccc2O)c1CN1CCCC1`, with -0.26% (inactive).

Take `CC(NS(=O)(=O)c1ccc(Cl)cc1)C(=O)Nc1ccc2c(c1)OCCO2` (stereo not drawn): the inhibition is -2.14% (inactive). Consider `CCC1C(=O)NCCN1C(=O)c1ccc2nc(Cc3ccc(OC)cc3)oc2c1` (stereo not drawn), for which the inhibition was -0.08% (inactive). Consider `COc1ccc(NC(=O)c2ccccc2[N+](=O)[O-])cc1OC`, for which the inhibition is -1.73% (inactive). Then `CC(C)(C)OC(=O)C1=C(CO)CS[C@@H]2[C@H](NC(=O)Cc3ccccc3)C(=O)N12`, with 1.43% (inactive); and `COc1ccc(C(=O)CC(=O)C(=O)Nc2cc([N+](=O)[O-])ccc2OC)cc1`, with -2.64% (inactive). In the case of `CSC(=S)N/N=C/c1c[nH]c2ccccc12`, the inhibition is 12.8% (active). For `COc1ccc(C(=O)/C=C/c2cccnc2)c(OC)c1`, the inhibition was -1.21% (inactive). Take `CCCCCC1CC(COc2ccccc2)OC1=O` (stereo not drawn): the inhibition is -0.64% (inactive). Take `CC(C)(C)N(Cc1ccccc1)C(=O)COC(=O)CCc1c[nH]c2ccccc12`: the inhibition is -1.13% (inactive).

Take `C=CCN(Cc1nc(-c2cc(OC)c3c(c2)OCO3)oc1C)C1CCS(=O)(=O)C1` (stereo not drawn): the inhibition was -0.09% (inactive).

As for `CC(=O)NC12CC3CC(C1)CC(C(=O)N1CCN(S(=O)(=O)c4cccs4)CC1)(C3)C2`, the inhibition is -1.77% (inactive).

As for `Cc1ccccc1NC(=O)NC1(C(=O)N2CCCC2)CCCCC1`, the inhibition is -1.26% (inactive).

Regarding `O=C(NNC(=O)c1cc(S(=O)(=O)N2CCCCC2)ccc1Cl)c1ccccc1O`, the inhibition was 10.3% (active). The result for `CCC1(C)Cc2c(sc3[nH]c(=S)n(Cc4ccccc4)c(=O)c23)CO1` (stereo not drawn) reads -1.73% (inactive).

Turning to `CC(=O)NC(=S)Nc1ccc(NC(=S)NC(=O)c2ccc([N+](=O)[O-])cc2)cc1`, the inhibition is -0.16% (inactive). As to `CCN1/C(=C\c2ccc3ccccc3[n+]2CC)Sc2cc(C)ccc21`, the inhibition was 15% (active). Regarding `COc1cc(OC)cc(-c2c(C#Cc3ccsc3)c3cc(-c4ccc(SC)cc4)ccc3n2C)c1`, the inhibition was 0.52% (inactive). Then `O=C(Nc1ccc(Br)cn1)c1ccc([N+](=O)[O-])cc1Cl`, with 2.77% (inactive). As to `CCn1cc(C(=O)NCCO)c(=O)c2cc(F)c(N3CCN(C)CC3)cc21`, the inhibition was 97.8% (active).

With `COc1ccc(C(=O)c2oc3ccc(Br)cc3c2NC(C)=O)cc1`, the inhibition was 98.8% (active). Consider `CCCCOC(=O)CCCc1ccc([N+](=O)[O-])cc1[N+](=O)[O-]`, for which the inhibition was 0.76% (inactive). For `CC1CC1C(=O)OCC(=O)c1c(N)n(C)c(=O)n(C)c1=O` (stereo not drawn), the inhibition was -1.26% (inactive). For `CCCc1nnc(SCC(=O)Nc2ccc(C(=O)OCC)cc2)o1`, the inhibition is -1.1% (inactive). For the molecule `COc1ccc(CC(=O)Nc2c(C(N)=O)oc3ccccc23)cc1`, the inhibition was -1.77% (inactive). `O=C(NC(=S)Nc1ncccn1)c1ccccc1Br`: the inhibition is 0.5% (inactive).

Regarding `CN(C)CCn1c2c(c(SCC(=O)NCc3ccccc3)nc1=O)CCC2`, the inhibition was -1.35% (inactive). With `O=C(CCC(=O)NNc1nc2ccccc2c2nc(-c3ccccc3)nn12)NCCCN1CCCC1=O`, the inhibition was -1.57% (inactive). Consider `O=C(Cn1cc(C(=O)c2cccs2)c2ccccc21)NCc1cccs1`, for which the inhibition was 0.18% (inactive). Consider `CO/N=C(\C(=O)N[C@@H]1C(=O)N2C(C(=O)O)=C(COC(C)=O)CS[C@H]12)c1csc(N)n1` (stereo in doubt), for which the inhibition was 98.5% (active) and 97.8% (active) and -0.69% (inactive). Take `CONC(=O)c1cc(OCC(F)(F)F)ccc1OCC(F)(F)F`: the inhibition is -0.41% (inactive). Then `Nc1nonc1-n1nnc(C(=O)N/N=C/c2c[nH]c3ccccc23)c1-c1ccccc1`, with 0% (inactive); and `O=C(NCC#CCSc1nnc(-c2cccc3ccccc23)o1)c1cccs1`, with 10.2% (active). In the case of `COC(=O)c1sc(SC)c(S(=O)(=O)C(C)C)c1N/N=C(\C#N)S(=O)(=O)c1ccccn1`, the inhibition is -1.95% (inactive).

As to `CC(=O)Nc1ccc(NC(=O)COc2ccc(S(=O)(=O)NC(C)c3ccccc3)cc2)cc1` (stereo not drawn), the inhibition is 2.38% (inactive).

Regarding `CCn1c(=O)c([N+](=O)[O-])c(NCc2ccc3c(c2)OCO3)c2ccccc21`, the inhibition is 0.41% (inactive). In the case of `COc1cc(NS(=O)(=O)c2ccc(NC(=O)c3ccc([N+](=O)[O-])cc3)cc2)ncn1`, the inhibition is 1.53% (inactive). The result for `CCCCCCNC(=O)CSc1nccn1Cc1ccccc1` reads -3.38% (inactive). For the molecule `O=C(NCc1ccccn1)Nc1ccc(Cl)cc1`, the inhibition was -3.41% (inactive). Then `CCc1ccccc1NC(=O)CN(c1ccc(OC)cc1OC)S(=O)(=O)c1ccccc1[N+](=O)[O-]`, with -0.37% (inactive). Consider `CCOC(=O)c1ccc(NC(=O)CSc2nnc(COc3ccccc3OC)n2C)cc1`, for which the inhibition is 2.63% (inactive).

As to `CCOC(=O)c1ccc(NC(=O)Cn2cnc3cc(C)c(C)cc32)cc1`, the inhibition was 16.7% (active).

Take `CN(C)[C@@H]1C(=O)C(C(N)=O)=C(O)[C@@]2(O)C(=O)C3=C(O)c4c(O)ccc(Cl)c4[C@@H](O)[C@H]3C[C@@H]12`: the inhibition was 102% (active). On to `O=[N+]([O-])c1ccc(N=Cc2c(O)ccc3ccccc23)cc1`, for which the inhibition was 25% (active). Take `Oc1ccc(Br)cc1/C=N/Nc1ccccn1`: the inhibition is 9.57% (inactive).

Consider `CC(=O)NN1C(=O)c2ccccc2NC1c1ccccc1` (stereo not drawn), for which the inhibition was 0.86% (inactive). For the molecule `Cc1ccc(CSCC2Nc3ccc(C(=O)N4CCN(c5ccc(F)cc5)CC4)cc3NC2=O)cc1` (stereo not drawn), the inhibition is -0.76% (inactive). For the molecule `O=C1c2ccccc2C(=O)N1CCC(O)C[N+](=O)[O-]` (stereo not drawn), the inhibition is 3.02% (inactive). For `Oc1c(Br)cccc1/C=N/Nc1c(F)c(F)c(F)c(F)c1F`, the inhibition is 0.5% (inactive). Take `Cc1cc(C(=O)N/N=C/c2ccccn2)c2ccccc2n1`: the inhibition was -0.17% (inactive).

With `CCOc1ccccc1NC(=O)Cc1cccs1`, the inhibition is 1.04% (inactive).

As to `CCCCCCn1cc(C(=O)O)c(=O)c2cc(F)c(N3CCCCC3)cc21`, the inhibition was 1.34% (inactive). Turning to `N#Cc1c(-c2ccc(F)cc2)cc(C2CC2)nc1SCC(=O)c1cccs1`, the inhibition was -0.26% (inactive). Then `O=C(CN1C(=O)COc2ccc(Cl)cc21)N1CCOCC1`, with 1.26% (inactive).

Source of the values: PubChem BioAssay AID449728 (The Scripps Research Institute Molecular Screening Center, 2010).
